Values joined by “and” are separate entries in the source; they are usually repeats but may differ in a detail not shown here. Equal entries are not always repeated. Results filed as inconclusive are left out. Active and inactive are the calls of the source. Unless noted, calls come from the whole dose curve; as a rule, active = well fitted curve in the direction sought with a large enough effect; inconclusive = small, poorly fitted or top-dose-only effect, or another doubt; inactive = no such curve, though single readings can be large; an effect the other way counts as inactive or inconclusive.
Legend:
[1] = Cell Viability - HepG2 (AID 433; calls by dose curve;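 note: potency is the fitted concentration of half-maximal effect; cells exposed to compound for 40 hours; potency for ATP loss meaning cytotoxicity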); conditions: qHTS
Summary of the method: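 In this qHTS format, a 40 h, 37 °C compound incubation of HepG2 cells in complete medium precedes a 20 min CellTiter-Glo step at room temperature. Tamoxifen and doxorubicin serve as positive controls; Hill-equation fits yield AC50.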

[2] = Cell Viability - MRC5 (AID 434; calls by dose curve;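 note: potency is the fitted concentration of half-maximal effect; cells exposed to compound for 40 hours at 37 °C; potency reflects cytotoxicity seen as loss of intracellular ATP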); conditions: MRC5 lung fibroblast viability, qHTS
Summary of the method: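 ATP luminescence read-out (CellTiter-Glo, 20 min RT) after 40 hr, 37 °C compound exposure of 1500 MRC5 cells/well. Data normalized to DMSO (basal) and 100 uM tamoxifen (100% inhibition); AC50 from standard Hill equation.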

[3] = Cell Viability - Mesenchymal (AID 546); conditions: mesenchymal cells viability, qHTS; series mostly up to 91.7 µM;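 note: cells exposed to compound for 40 hours before reading; 0% = DMSO only and -100% = 100 µM tamoxifen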
Summary of the method: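 Human renal mesenchymal cells (glomerulus-derived), 1000 cells/well, 5 hr 37 °C pre-incubation; compound 40 hr, 37 °C; CellTiter-Glo, 20 min RT; luminescence; AC50 via Hill equation.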

[4] = Cellular Toxicity (caspase-3) HUV-EC-C (AID 656); conditions: HUV-EC-C cells, caspase-3 activation (apoptosis), vehicle = 0, 100 µM tamoxifen = 100%; series mostly up to 92.2 µM;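 note: 0% = DMSO basal and 100% = 100 µM tamoxifen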
Summary of the method: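 Concentration-dependent caspase 3/7 induction was assessed in HUV-EC-C cells exposed for 16 hours. Data scaled between DMSO and tamoxifen (100 uM) controls.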

[5] = Cellular Toxicity (caspase-3) SK-N-SH (AID 661); conditions: SK-N-SH caspase-3 activation, qHTS; series mostly up to 91.7 µM;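 note: 0% = DMSO basal and 100% = 10 µM staurosporine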
Summary of the method: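 Luminescent Caspase-Glo 3/7 read-out after 16 hr compound exposure of SK-N-SH neuroblastoma cells at 37 °C. Signal increase normalized to DMSO (basal) and 10 uM staurosporine (100%); AC50 from Hill equation fits of qHTS concentration-response data.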

[6] = Cellular Toxicity (caspase-3) H-4-II-E (AID 663); conditions: H-4-II-E rat hepatoma; Potency: caspase-3 activation; series mostly up to 92.2 µM;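 note: cells exposed to compound for 16 hr before readout; 0% = DMSO basal and 100% = 100 µM tamoxifen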
Summary of the method: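 H-4-II-E rat hepatoma, 1500 cells/well, 5 hr settle at 37 °C; compound 16 hr, 37 °C, complete medium; Caspase-Glo 3/7, 20 min RT; luminescence. DMSO = 0%, 100 uM tamoxifen = 100%; Hill-equation AC50.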

[7] = MultiTox-Fluor Cytotoxicity Assay - LYMP1-002 - Dead Cells (AID 960); conditions: LYMP1-002 lymphoblastoid cells, dead-cell protease fluorescence; series mostly up to 46.1 µM;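 note: 0% = DMSO and 100% = tetraoctylammonium bromide; nearly all actives have a fitted effect of over 60% in size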
Summary of the method: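 Readout: fluorescence at 485/520 from cell-impermeant bis-AAF-R110 cleaved by proteases leaking from damaged cells. LYMP1-002 lymphoblastoid line, 16 hr compound treatment at 37 C, concentration-response in qHTS format; Hill-equation AC50 values.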

[8] = MultiTox-Fluor Cytotoxicity Assay - LYMP1-003 - Live Cells (AID 962); conditions: LYMP1-003 lymphoblastoid cells, MultiTox-Fluor live-cell protease fluorescence; series mostly up to 92.2 µM;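 note: cells exposed to compound for 16 hours at 37 °C; 0% = DMSO only and full loss = 92 µM tetraoctylammonium bromide; cytotoxic hits lower the live-cell protease signal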
Summary of the method: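 Readout: live-cell fluorescence (Ex/Em=405/510) from GF-AFC cleavage after 60 min MultiTox-Fluor reagent at room temperature. Lymphoblastoid LYMP1-003 cells, 16 hr compound treatment, 37 C. Concentration-response fitted to standard Hill equation for AC50.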

[9] = Cell Viability - LYMP2-005 (AID 967); conditions: LYMP2-005 lymphoblastoid cell viability; series mostly up to 92.2 µM;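 note: plate controls were DMSO only for no effect and 92 µM tetraoctylammonium bromide control for full effect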
Summary of the method: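 Luciferase-based ATP quantitation served as the viability measure in human lymphoblastoid LYMP2-005 cells exposed to test compounds for 24 h at 37 C in complete culture medium. Potency (AC50) was obtained by fitting concentration-response curves with the Hill equation.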

[10] = Cell Viability - LYMP2-023 (AID 975); conditions: LYMP2-023 lymphoblastoid cell viability; series mostly up to 92.2 µM;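 note: cellular ATP measured by luciferase luminescence as viability proxy; plate controls were DMSO only for no effect and 92 µM tetraoctylammonium bromide control for full effect; nearly all actives have a fitted effect of over 55% in size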
Summary of the method: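 CellTiter-Glo luminescence after 30 min at room temperature; decrease in intracellular ATP reflects toxicity. Cells: human lymphoblastoid line, 2500/well, 24 hr compound exposure at 37 C. AC50 fitted to standard Hill equation from concentration-response.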

[11] = Cell Viability - LYMP2-006 (AID 978); conditions: LYMP2-006 lymphoblastoid cell viability, qHTS; series mostly up to 92.2 µM; note: % is set by controls: 0 for no effect and ±100 for the full control effect; nearly all actives have a fitted effect of over 60% in size
Summary of the method: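 In this cytotoxicity screen, the human lymphoblastoid line grew in complete medium with test compounds for 24 hr at 37 C. Cellular ATP served as the viability signal.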

[12] = target: Vitamin D3 receptor (Homo sapiens) (UniProt P11473); assay: qHTS assay for small molecule antagonists of vitamin D receptor signaling (AID 588541; calls by dose curve;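 note: receptor activated by calcitriol during compound treatment; % is set by controls: 0 for no effect and ±100 for the full control effect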); conditions: HEK293T VDR-UAS-bla, beta-lactamase ratio, antagonist mode; series mostly up to 76.7 µM
Summary of the method: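 VDR-UAS-bla HEK293T cells in 2% charcoal-stripped FBS were stimulated with 1-alpha,25-dihydroxyvitamin D3 (3 nM final) plus compound for 16 h at 37 C. The beta-lactamase CCF4 readout was normalized to 50 nM agonist and DMSO, and Hill fits gave IC50.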

[13] = target: Retinoic acid receptor RXR-alpha (Homo sapiens) (UniProt P19793); assay: qHTS assay for small molecule agonists of retinoid X receptor alpha signaling (AID 588544; calls by dose curve;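 note: 0% = DMSO basal wells and 100% = reference agonist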); conditions: HEK293T RXRa-UAS-bla, beta-lactamase reporter, 18 h; series mostly up to 76.7 µM
[14] = target: Thyroid hormone receptor beta (Homo sapiens) (UniProt P10828); assay: qHTS assay for small molecule agonists of thyroid hormone receptor beta signaling (AID 588545; calls by dose curve;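 note: 0% = DMSO only and 100% = 10 nM T3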); conditions: TR-UAS-bla GripTite HEK 293, beta-lactamase ratio, agonist mode, 18 h; series mostly up to 76.7 µM
Summary of the method: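 Compounds were tested as agonists in TR-UAS-bla-GripTite HEK 293 cells. After 18 hrs at 37 C, CCF4 substrate was added and fluorescence read after 2 hrs at room temperature.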

[15] = target: Thyroid hormone receptor beta (Homo sapiens) (UniProt P10828); assay: qHTS assay for small molecule antagonists of thyroid hormone receptor beta signaling (AID 588547; active = well fitted inhibition curve with a large enough effect in the signal ratio, with a control signal flat, not every such curve was filed as active; the % refers to the signal ratio;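 note: cells stimulated with 0.4 nM T3 agonist during compound exposure; % is set by controls: 0 for no effect and ±100 for the full control effect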); conditions: TR-UAS-bla HEK293, beta-lactamase ratio, antagonist mode, 18 h
Summary of the method: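 TR-UAS-bla GripTite HEK293 cells in 2% charcoal/dextran FBS medium; compounds 0.59 nM to 92 uM with T3 at 0.4nM final, 18 h at 37 C. Beta-lactamase read by CCF4 fluorescence (460/530 nm); Hill fits gave IC50 and efficacy.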

[16] = target: Mitogen-activated protein kinase 10 (Mus musculus) (UniProt Q61831); assay: JNK3 AlphaScreen Assay (AID 530; active = well fitted curve in either direction with a large enough effect, not every such curve was filed as active;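 note: kinase came from lysate of stimulated human HepG2 cells; signal reports phosphorylation of biotinylated GST-cJun 1-79 at Ser73 with 10 µM ATP; % is set by controls: 0 for no effect and ±100 for the full control effect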); conditions: JNK3 lysate, c-Jun phosphorylation; series mostly up to 57.1 µM
Summary of the method: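 HepG2 lysate (IL-1b/TNFa pre-activated) + biotin-GST-cJun 1-79 + anti-pSer73 cJun; cpd titration, 15 min RT; ATP 10 uM start; Tris pH 7.6, MgCl2, DTT, vanadate; beads in EDTA buffer; AlphaScreen.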

[17] = Cell Viability - LYMP2-007 (AID 979); conditions: LYMP2-007 lymphoblastoid cell viability; series mostly up to 92.2 µM;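 note: cells exposed to compound for 24 h before reading; 0% = DMSO only and the negative end = 92 µM tetraoctylammonium bromide; nearly all actives have a fitted effect of over 60% in size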
Summary of the method: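 qHTS cytotoxicity: 2500 cells/well, 5 hr 37 C settle, compound 24 hr 37 C, CellTiter-Glo 30 min RT, luminescence. Decrease in ATP = toxicity. AC50 by standard Hill equation; tetraoctylammonium bromide positive control.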

[18] = Cell Viability - LYMP2-021 (AID 974); conditions: LYMP2-021 lymphoblastoid cells viability; series mostly up to 92.2 µM;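 note: compound exposure lasts 24 hours at 37 °C; % is set by controls: 0 for no effect and ±100 for the full control effect; nearly all actives have a fitted effect of over 55% in size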
Summary of the method: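 ATP luminescence (CellTiter-Glo, 30 min RT) after 24 h compound exposure at 37 C; 2500 human lymphoblastoid cells/well, 5 h settle beforehand. Cytotoxicity = concentration-dependent ATP drop, AC50 by Hill fit.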

[19] = target: Nuclear receptor subfamily 1 group I member 2 (Rattus norvegicus) (UniProt Q9R1A7); assay: qHTS assay for small molecule activators of the rat pregnane X receptor (rPXR) signaling pathway (AID 651751; call rule not given here; note: 0% is about no effect); conditions: rPXR reporter cells, luciferase (One-Glo), 24 h
[20] = qHTS assay for small molecule activators of the human pregnane X receptor (PXR) signaling pathway (AID 720659; call rule not given here; note: 0% is about no effect); conditions: DPX-2 HepG2 CYP3A4-luciferase, 24 h; series mostly up to 92.3 µM

Sequence of Vitamin D3 receptor (Homo sapiens) (P11473 whole entry, looked up): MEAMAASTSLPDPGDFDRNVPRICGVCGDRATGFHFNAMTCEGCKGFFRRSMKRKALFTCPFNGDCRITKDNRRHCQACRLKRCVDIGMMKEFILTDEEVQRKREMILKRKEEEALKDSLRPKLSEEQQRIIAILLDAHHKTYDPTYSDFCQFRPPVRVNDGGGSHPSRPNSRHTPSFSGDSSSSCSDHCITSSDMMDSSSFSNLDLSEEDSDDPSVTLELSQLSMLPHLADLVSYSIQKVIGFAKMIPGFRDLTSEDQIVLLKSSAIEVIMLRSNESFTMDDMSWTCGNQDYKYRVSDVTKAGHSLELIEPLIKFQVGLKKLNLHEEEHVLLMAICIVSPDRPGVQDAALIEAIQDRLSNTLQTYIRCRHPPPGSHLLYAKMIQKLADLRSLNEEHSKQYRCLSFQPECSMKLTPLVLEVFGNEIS
Sequence of Thyroid hormone receptor beta (Homo sapiens) (P10828 whole entry, looked up): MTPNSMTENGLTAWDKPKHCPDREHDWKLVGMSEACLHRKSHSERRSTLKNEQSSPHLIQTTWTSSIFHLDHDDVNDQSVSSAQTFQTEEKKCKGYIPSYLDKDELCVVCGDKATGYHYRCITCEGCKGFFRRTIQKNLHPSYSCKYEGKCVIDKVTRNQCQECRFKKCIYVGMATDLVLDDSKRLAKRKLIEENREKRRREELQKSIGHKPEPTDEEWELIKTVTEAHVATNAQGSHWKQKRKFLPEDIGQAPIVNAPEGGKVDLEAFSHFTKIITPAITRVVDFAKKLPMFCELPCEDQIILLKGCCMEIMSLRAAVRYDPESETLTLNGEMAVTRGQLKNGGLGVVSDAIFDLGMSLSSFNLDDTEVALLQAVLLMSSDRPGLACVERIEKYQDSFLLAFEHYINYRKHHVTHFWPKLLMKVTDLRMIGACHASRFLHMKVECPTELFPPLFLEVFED
Sequence of Nuclear receptor subfamily 1 group I member 2 (Rattus norvegicus) (Q9R1A7 whole entry, looked up): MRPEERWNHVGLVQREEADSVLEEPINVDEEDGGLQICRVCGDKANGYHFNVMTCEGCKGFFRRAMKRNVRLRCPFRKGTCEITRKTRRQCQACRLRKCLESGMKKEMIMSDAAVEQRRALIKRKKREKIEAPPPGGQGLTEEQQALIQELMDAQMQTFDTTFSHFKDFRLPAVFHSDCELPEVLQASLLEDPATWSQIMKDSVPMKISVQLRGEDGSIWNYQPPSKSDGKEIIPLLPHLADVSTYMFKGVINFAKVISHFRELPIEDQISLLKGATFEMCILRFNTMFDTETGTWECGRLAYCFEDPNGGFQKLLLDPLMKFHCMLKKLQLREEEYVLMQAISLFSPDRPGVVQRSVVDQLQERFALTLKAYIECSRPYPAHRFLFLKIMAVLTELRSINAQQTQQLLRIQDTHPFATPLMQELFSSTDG
Sequence of Retinoic acid receptor RXR-alpha (Homo sapiens) (P19793 whole entry, looked up): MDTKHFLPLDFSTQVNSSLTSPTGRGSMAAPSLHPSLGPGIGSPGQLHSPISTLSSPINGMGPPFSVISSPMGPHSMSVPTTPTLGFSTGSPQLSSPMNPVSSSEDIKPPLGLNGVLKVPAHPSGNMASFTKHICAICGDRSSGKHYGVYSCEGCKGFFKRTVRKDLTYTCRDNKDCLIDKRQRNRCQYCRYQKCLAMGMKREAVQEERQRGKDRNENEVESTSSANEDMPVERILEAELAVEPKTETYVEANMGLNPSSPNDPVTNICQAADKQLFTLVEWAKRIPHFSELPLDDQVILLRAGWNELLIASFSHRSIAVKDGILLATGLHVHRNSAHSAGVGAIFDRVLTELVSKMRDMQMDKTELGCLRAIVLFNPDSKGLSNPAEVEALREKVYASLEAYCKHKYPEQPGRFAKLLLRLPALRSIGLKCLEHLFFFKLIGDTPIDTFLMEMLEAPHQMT

CC(C)(C)C(O)(CCc1ccc(Cl)cc1)Cn1cncn1 (stereo unspecified)
inactive: Potency [1] > 92 µM | Potency [2] > 92 µM | Potency [3] | outcome [4] | Potency [5] | Potency [6] | Potency [7] | outcome [8] | Potency [9] | Potency [10] | Potency [11] | outcome [12] | outcome [13] | Potency [14] | activity change % (negative = inhibition) [15] -8.05% and 4.64%

[O-][Cl+]O
inactive: Potency [1] > 92 µM | Potency [2] > 92 µM | Potency [16] | Potency [3] | outcome [4] | Potency [5] | Potency [6] | Potency [7] | outcome [8] | Potency [9] | Potency [10] | Potency [11] | Potency [17] | outcome [12] | outcome [13] | Potency [14]

CCC[N+](=O)[O-]
inactive: Potency [1] > 92 µM | Potency [2] > 92 µM | Potency [16] | Potency [3] | outcome [4] | Potency [5] | Potency [6] | Potency [7] | outcome [8] | Potency [9] | Potency [18] | Potency [10] | Potency [11] | Potency [17] | outcome [12] | outcome [13] | Potency [14] | activity change % (negative = inhibition) [15] -9.22% | max response [19] 7.37% | outcome [20]

CCCCNC(=O)n1c(NC(=O)OC)nc2ccccc21
inactive: Potency [1] > 92 µM | Potency [2] > 92 µM | Potency [16] | Potency [3] | Potency [6] | outcome [8] | Potency [9] | Potency [18] | Potency [10] | Potency [11] | Potency [17] | outcome [12] | outcome [13] | Potency [14] | activity change % (negative = inhibition) [15] -13.8% and -24% | outcome [20]

O=Cc1ccc(Cl)cc1Cl
inactive: Potency [1] > 92 µM | Potency [2] > 92 µM | Potency [16] | Potency [3] | Potency [6] | Potency [7] | outcome [8] | Potency [18] | Potency [11] | Potency [17] | outcome [12] | outcome [13] | Potency [14] | activity change % (negative = inhibition) [15] 0.009% | max response [19] 2.77% | outcome [20]

Cc1ccc(N)cc1C
inactive: Potency [1] > 92 µM | Potency [2] > 92 µM | Potency [16] | Potency [3] | outcome [4] | Potency [5] | Potency [6] | Potency [7] | outcome [8] | Potency [9] | Potency [18] | Potency [10] | Potency [11] | Potency [17] | outcome [12] | outcome [13] | Potency [14] | activity change % (negative = inhibition) [15] 9.98% | outcome [20]

O=[N+]([O-])c1cccc2c([N+](=O)[O-])cccc12
inactive: Potency [1] > 92 µM | Potency [2] > 92 µM | Potency [16] | Potency [3] | outcome [4] | Potency [5] | Potency [6] | Potency [7] | outcome [8] | Potency [9] | Potency [18] | Potency [10] | Potency [11] | Potency [17] | outcome [13] | Potency [14] | activity change % (negative = inhibition) [15] -3.1% | max response [19] -2.66% | outcome [20]

Source: PubChem BioAssay (NCATS)
